Screening results deposited in PubChem by several laboratories.
Rows were chosen to be rich in hits. Some 2.8% of all compounds tested hit in one or more screens of this group.
ERa coact inh = ERα–SRC-1 coactivator interaction inhibitors, primary screen, biochemical, TR-FRET, ERα LBD, estradiol-bound; Estrogen receptor (Homo sapiens), P03372; TR-FRET ER-alpha LBD / SRC-1 peptide; inhibition, % at 25.6 µM; hit rate 1.7% among 86,000; AID 629, 2007; in the data active = inhibition above about 50%
ERa coact pot = enhancers of ERα–SRC-1 coactivator binding, primary screen, biochemical, TR-FRET, ERα LBD, low estradiol | TR-FRET ERalpha-LBD/SRC-Cy5 coactivator binding, 2 h; 100 = basal binding, no effect | coactivator binding (% of control), % at 25.6 µM | hit rate 1.3% among 86,000; in the data active = activity above about 200%;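 also: binding measured in presence of low estradiol as agonist stimulus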
MRP reversal = reversal of MRP1-mediated doxorubicin resistance, primary screen, H69AR cells, doxorubicin co-treatment; H69AR cells + 2 uM doxorubicin, CellTiter-Glo, 72 h; differential viability (reversal), % at 10 µM; hit rate 0.04% among 85,000; AID 602, 2007;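 active = viability drop by adding the cancer drug above about 55%, with treated viability meeting a 40% cutoff, limit read from the data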;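 also: larger differential means the compound sensitizes cells more to doxorubicin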
ERb SRC1 inh = inhibitors of ERβ-SRC1 coactivator interaction, primary screen, biochemical, TR-FRET, ERβ LBD, SRC-1 peptide. Estrogen receptor beta (Homo sapiens), Q92731. TR-FRET ER-beta LBD / SRC1-Cy5 peptide binding; receptor agonist-loaded with 1 µM estradiol. inhibition, % at 25.6 µM. hit rate 1.3% among 86,000. AID 633, 2007;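 active = compounds whose percent inhibition of the receptor-coactivator binding signal exceeds about 50% in the single-dose screen, limit read from the data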
Target sequence (Q92731 whole entry, looked up, the tested form may be a part): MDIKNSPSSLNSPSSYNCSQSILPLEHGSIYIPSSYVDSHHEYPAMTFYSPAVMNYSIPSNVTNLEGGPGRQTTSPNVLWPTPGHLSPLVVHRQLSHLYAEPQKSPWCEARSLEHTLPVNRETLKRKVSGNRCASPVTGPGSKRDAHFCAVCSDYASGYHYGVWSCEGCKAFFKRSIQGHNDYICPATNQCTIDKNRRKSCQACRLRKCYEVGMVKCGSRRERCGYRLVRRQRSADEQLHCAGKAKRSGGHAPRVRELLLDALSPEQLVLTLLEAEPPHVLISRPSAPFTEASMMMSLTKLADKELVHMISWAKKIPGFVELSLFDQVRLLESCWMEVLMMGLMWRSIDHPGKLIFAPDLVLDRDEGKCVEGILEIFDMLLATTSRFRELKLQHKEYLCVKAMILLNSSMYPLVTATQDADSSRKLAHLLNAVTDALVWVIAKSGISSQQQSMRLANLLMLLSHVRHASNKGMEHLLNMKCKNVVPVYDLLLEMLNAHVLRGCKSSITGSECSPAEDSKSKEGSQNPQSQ
MRP-1 activ = H69AR viability gain despite doxorubicin, primary screen, MRP-1 activator project, H69AR cells, CellTiter-Glo | viability rescue | viability increase, % at 10 µM | hit rate 0.61% among 140,000 | AID 799, 2007;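 active = viability gain under doxorubicin at or above a set limit, the compound median plus 3 SD, cut at about 4.7% in these data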;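 also: MRP-1 overexpressing cells given doxorubicin 25 µM after compound pretreatment; 18-22 h compound pretreatment then 72 h with doxorubicin before readout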
Smad3 FoxH1 inh = Smad3/FoxH1 peptide binding inhibitors, primary screen, biochemical, TR-FRET. Mothers against decapentaplegic homolog 3 (Homo sapiens), P84022. TR-FRET Smad3/Dy647-FoxH1 peptide binding, europium anti-His. inhibition, % at 25 µM. hit rate 0.29% among 88,000;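 active = compounds that reduce the energy-transfer binding signal between the protein and its labelled peptide by more than half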
Large screens that a line does not name were inactive; [ ] = dose if it differs, or a comment.

Nc1ncnc2nn([C@H]3O[C@@H](CO)[C@H](O)[C@H]3O)nc12	none (no result: ERa coact inh, ERa coact pot, MRP reversal, ERb SRC1 inh, MRP-1 activ)
CCOC(=O)C1=C(c2ccccc2)O/C(=C(\C(=O)OC)C(F)(F)F)S1	ERa coact pot 270.2[fluorescence artefact?]
O=C(Cn1cnc2sc(-c3ccccc3)cc2c1=O)NCc1ccco1	ERa coact inh 66.0[fluorescence artefact?]
[N-]=[N+]=CC(=O)COC(=O)c1ccccc1	none (no result: ERa coact inh, ERa coact pot, MRP reversal, ERb SRC1 inh, MRP-1 activ)
COc1cc2cc(C(c3nnnn3C3CCCC3)N3CCCCC3)c(=O)[nH]c2cc1OC (stereo not given)	none
CCc1nnc2n1N=C(c1ccc(-c3cc(Cl)ccc3Cl)o1)CS2	ERa coact inh 59.0
Brc1ccc2ncnc(Nc3ccc(N4CCOCC4)cc3)c2c1	ERa coact inh 59.3[fluorescence artefact?], ERb SRC1 inh 82.5[fluorescence artefact?]
Cc1ccccc1Cn1nc(C)c(NC(=O)c2noc3c2CC(C(C)(C)C)CC3)c1C (stereo not given)	none
O=C(CSc1ccccc1Cl)c1ccco1	none
COCCCNC(=O)Cn1nnc(-c2ccc(NC(=O)c3ccc(F)cc3)cc2)n1	ERa coact pot 257.9[fluorescence artefact?]
O=C(Nc1ccccc1[N+](=O)[O-])C1=C(O)CCn2c1nc1ccccc12	ERa coact inh 63.0, Smad3 FoxH1 inh 50.5
Cn1c(=O)c(C(=O)COC(=O)c2cc(-c3ccco3)nc3ccccc23)c(N)n(Cc2ccccc2)c1=O	none (no result: ERa coact inh, ERa coact pot, MRP reversal, ERb SRC1 inh, Smad3 FoxH1 inh)
Cc1ccccc1-c1cc2c(nn1)-c1ccccc1C2=O	none
O=C(Nc1cccc([N+](=O)[O-])c1)C12CC3CC(C1)CC(n1cnc([N+](=O)[O-])n1)(C3)C2	none (no result: ERa coact inh, ERa coact pot, MRP reversal, ERb SRC1 inh, Smad3 FoxH1 inh)
CCOC(=O)C(C)Oc1ccc(=O)n(-c2ccccc2)n1 (stereo not given)	none
CCc1c(C)sc(NC(=O)c2cnn3cccnc23)c1C#N	ERa coact pot 261.7[fluorescence artefact?]
COc1ccc(NC(=O)c2oc3ccccc3c2NC(=O)C(C)(C)C)cc1	MRP-1 activ 5.5 (no result: ERa coact inh, ERa coact pot, MRP reversal, ERb SRC1 inh, Smad3 FoxH1 inh)
COc1ccc(C(=O)NNC(=O)C(NC(=O)c2ccccc2NC(=O)c2ccco2)C(C)C)cc1 (stereo not given)	none (no result: ERa coact inh, ERa coact pot, MRP reversal, ERb SRC1 inh, Smad3 FoxH1 inh)
O=C(NCc1ccco1)c1cnn2c(C(F)(F)F)cc(-c3ccccc3)nc12	none
[O-][N+]1(CC[N+]2([O-])CCCCC2)CCCCC1	none (no result: ERa coact inh, ERa coact pot, MRP reversal, ERb SRC1 inh, MRP-1 activ)
COc1cc(-c2csc(C)n2)ccc1O	none
O=C(Cn1cnc2sc(-c3ccccc3)cc2c1=O)NCCc1ccccc1	ERa coact pot 213.2[fluorescence artefact?]
COc1ccc(OC)c(NC(=O)CCN2CCCCCC2)c1	ERa coact inh 51[fluorescence artefact?]
CC(=O)c1c(C)[nH]c(C(=O)COc2ccc(C#N)cc2)c1C	ERa coact inh 63.3
O=C(Cn1cnc2sc(-c3ccccc3)cc2c1=O)NCc1ccccc1	ERa coact inh 59.1[fluorescence artefact?], ERa coact pot 216.4, ERb SRC1 inh 62.7[fluorescence artefact?]
COc1ccc(C(=O)Nc2ccccc2C(=O)N(Cc2ccco2)C(C(N)=O)C(C)C)cc1 (stereo not given)	ERa coact inh 57.2[fluorescence artefact?]
N=C(N)SCc1ccccn1	MRP-1 activ 6.3 (no result: ERa coact inh, ERa coact pot, MRP reversal, ERb SRC1 inh, Smad3 FoxH1 inh)
Cc1cc(C)cc(-c2nnc(SCC(=O)c3ccc4c(c3)OCCO4)o2)c1	ERa coact pot 221[fluorescence artefact?]
O=C(CSc1nnc(-c2ccccc2)o1)c1ccc2c(c1)OCCO2	none
C[C@@]1([C@@H](NC(=O)c2cccs2)c2ccc(-c3ccccc3)cc2)C[C@H]1C1CCCCC1	none (no result: ERa coact inh, ERa coact pot, MRP reversal, ERb SRC1 inh, Smad3 FoxH1 inh)
Cn1c(C[C@@H](O)c2nc3ccccc3n2C)nc2ccccc21	none (no result: ERa coact inh, ERa coact pot, MRP reversal, ERb SRC1 inh, MRP-1 activ)
O=C(Cn1ncn2c(cc3ccccc32)c1=O)NCc1ccco1	ERa coact inh 56.8[fluorescence artefact?]
O=C(O)CCC(=O)N1CCN(c2ccc(C(=O)c3ccc(F)cc3)cc2)CC1	ERa coact pot 249
Cc1ccc(-c2cc3c(nn2)-c2ccccc2C3=O)cc1	ERa coact inh 63.2[fluorescence artefact?] (no result: MRP-1 activ)
CC(C)c1ccc(NC(=O)COc2nncc3ccccc23)cc1	none (no result: ERa coact inh, ERa coact pot, MRP reversal, ERb SRC1 inh, Smad3 FoxH1 inh)
CCCc1nc(SCC(N)=O)[nH]c(=O)c1CC	none
